From PubChem BioAssay AID588 (National Center for Advancing Translational Sciences (NCATS), 2007)
Hit rate of the full screen: of about 59,000 compounds, about 25 (0.04%) were called active. The sample holds actives, similar compounds and a random draw of the others, so the mix is not that of the screen. How the calls were made is not given here.

Assay: qHTS Assay for Spectroscopic Profiling in Resorufin Spectral Region
Conditions: Compound fluorescence, resorufin region 547/598 nm, buffer
Source text: NIH Molecular Libraries Screening Centers Network [MLSCN] NIH Chemical Genomics Center [NCGC] […] Occasionally, the artifactual effect may originate from the compound#s own spectral or other biophysical properties which generally tend to track its assay concentration. Pre-screening/profiling the library with respect to the compounds# spectral properties should help one exclude false positives early on. While the most informative fluorescent profiling data set is obtained by performing a full excitation and emission scan of each well by using a monochromator-based plate reader, such an approach is practical only on a very limited scale as scanning each well requires long time. An alternative approach, applied here, is to perform plate reader scans using selected excitation and emission wavelength pairs to generate a multidimensional relational database that correlates compound concentration and the respective relative fluorescence intensity at a given wavelength set. A standard curve of resorufin present on each plate as six-point concentration series, was used to compute a normalized fluorescence response, termed dye-equivalent concentration, for each compound at each concentration.
NCGC Assay Protocol Summary: Buffer: 100 mM Tris buffer, pH 8.0 Dye standard plate: The wells in columns 1 through 4 of a Kalypsys polypropylene 1536-well compound plate were filled with standard solutions of fluorophore corresponding to the spectral region of interest. Solutions of resorufin were placed in the following wells: M1, N1: 3 mM, M2, N2: 300 uM, M3, N3: 30 uM, M4, N4: zero (DMSO), O1, P1: 3 uM, O2, P2: […], O3, P3: 300 nM, O4, P4: zero (DMSO). Assay Steps: Six uL of buffer were dispensed to 1536-well Greiner black plates. Compounds and dye standards (23 nL) were transferred via Kalypsys PinTool. The plates were incubated for 15 min at room temperature, and then read on ViewLux (Perkin-Elmer) High-throughput CCD imager using 547 nm and 598 nm excitation and emission filter set. Keywords: NIH Roadmap, MLSCN, MLI, MLSMR, qHTS, NCGC, Resorufin, Fluorescent Profiling.

Structure (SMILES) | max dye-equivalent concentration
O=c1[nH]nc(CSCc2ccccc2Cl)[nH]1 | inactive
COc1ccc2[nH]c3ccc(OC)cc3c2c1 | inactive
Cc1cc(C)c2[nH]c(=O)c(C(c3nnnn3Cc3ccc4c(c3)OCO4)N3CCCC3)cc2c1 (stereo not given) | inactive
COc1ccc(O)c(C(=O)c2cnc3onc(C(C)C)c3c2)c1 | inactive
CCN(c1ccccc1)S(=O)(=O)c1cccc(C(=O)O)c1 | inactive
CC(=O)Nc1ccc(S(=O)(=O)Nc2ccc(N3CCOCC3)c(F)c2)cc1 | inactive
CCC(C)Sc1nc2c(c(=O)[nH]c(=O)n2C)n1CC(O)COc1cccc2ccccc12 (stereo not given) | inactive
O=C(NCCCN1CCOCC1)c1cc(-c2ccc(Cl)cc2)on1 | inactive
Cc1ccnc(SCCn2c(Br)nc3c2c(=O)[nH]c(=O)n3C)n1 | inactive
CC1(CCC(=O)OC2CCCCC2)OCCO1 | inactive
Cc1ccc(S(=O)(=O)N2CCOCC2)cc1C(=O)NCc1ccc(F)cc1 | inactive
CCN(CC(=O)NC(C)C)C(=O)CCNC(=O)c1ccc(Cl)cc1 | inactive
CN(C(=O)CSc1nnnn1-c1ccccc1)C1CCCCC1 | inactive
COCCn1c(=O)c(-c2ccccc2)nc2cnc(N3CCOCC3)nc21 | inactive
CCOCCCN1C(=O)CN(C2CCCCC2)C(=O)C1c1ccc(OCC)c(OC)c1 (stereo not given) | inactive
COc1cc(-c2noc(C3CCCN(S(=O)(=O)c4cccc(Cl)c4)C3)n2)cc(OC)c1OC (stereo not given) | inactive
COCCNC(=O)c1snc2ccc(Cl)cc12 | inactive
Cc1cc(C)c2nc(N3CCCC3)c(C#N)cc2c1 | inactive
O=C(CCCn1c(SCC(=O)c2ccc(F)cc2)nc2ccccc2c1=O)NCc1ccco1 | inactive
CN(C)c1ccc(-c2nc(NCCN3CCOCC3)c3ccccc3n2)cc1 | inactive
Cc1ccc(C(=O)CS(C)(=O)=O)cc1 | inactive
Cc1cc(=O)n2nc(N3CCCC(C(=O)NCCC4=CCCCC4)C3)sc2n1 (stereo not given) | inactive
O=C(NCCN=C1NS(=O)(=O)c2ccccc21)c1ccc(S(=O)(=O)N2CCOCC2)cc1 | inactive
CCOc1ccccc1/C=c1\sc2nc(-c3ccco3)nn2c1=O | inactive
COCCN(C(=O)CCC(=O)Nc1ccccn1)C(C(=O)NCCC(C)C)c1ccc(OC)cc1 (stereo not given) | inactive
O=C(CCCN1C(=O)CCC1=O)Nc1ccc(Cl)c(C(F)(F)F)c1 | inactive
C[C@H]1O[C@@H](CC(=O)O)Cc2c1c(O)c1c(O)cc(-c3cc(=O)c4c(=O)c5c(c(=O)c=4c3=O)C[C@H](CC(=O)O)O[C@@H]5C)c(O)c1c2O | inactive
CCOC(=O)N1CCN(C(=O)CSc2nnc(-c3c[nH]c4ccccc34)n2CCOC)CC1 | inactive
COc1cccc2c(C)c(C(=O)O)[nH]c12 | inactive
COc1ccccc1N(C(=O)Cn1nnc2ccccc21)C(C(=O)NCc1ccco1)c1ccc(C)o1 (stereo not given) | inactive
